Source: PubChem BioAssay (NCI)
About 83,000 compounds went through this panel and 20% of them were active in at least one assay; those are over-represented in the sample as a whole.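 A percent growth of 40 corresponds to 60% growth inhibition; 0 means no net growth; -100 means all cells died. Active threshold: below 10.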 Values without a mark were called inactive. Calls of active or inactive are those of the source.

test system: HCT-116 colon; experiment: NCI-60 one-dose screen, 48 h (100 = growth as untreated, 0 = no growth, -100 = all killed); details: 10 µM

| Compound | growth |
| --- | --- |
| O=C(O)c1ccc(-n2cc(CNc3ccc(Cl)cc3)c(-c3ccccc3)n2)cc1 | 85.9% |
| Cc1ccc(C(=O)C2C(=O)C3CCC2C3)cc1 (stereo not given) | 108% |
| COc1cc2c(Nc3ccc(S(N)(=O)=O)cc3)ncnc2c(OC)c1OC | 108% |
| CN1CCN(CC(=O)Nc2cccc(-n3cc(-c4ccncc4)c(-c4ccc(Cl)c(O)c4)n3)c2)CC1 | 17.3% |
| O=[N+]([O-])c1cccc(/C=N/NC(=S)NC23CC4CC(CC(C4)C2)C3)c1 | 61.1% |
| CN1CCN(c2cc3c(cc2F)c(=O)c(C(=O)O)cn3-c2ccc(F)cc2)CC1 | 95.5% |
| O=C(CN1CCN(C(=O)c2ccccc2)CC1)Nc1ccccc1SCc1ccccc1 | 85.5% |
| Clc1ccc2c(c1)C(N1CCNCC1)=Nc1ccccc1O2 | 36.2% |
| CCOC(=O)c1cc(C(=O)c2cc(OC)c(OC)c(OC)c2)n2ncc3ccccc3c12 | 50.8% |
| CC(=O)C1CCC2C3CC=C4CC(SC(=N)N)CCC4(C)C3CCC12C (stereo not given) | 1.01% (active) |
| COc1cc2c(Nc3ccc(-c4ccc(N)cc4)cc3)ncnc2c(OC)c1OC | 58.3% |
| C#C[C@]1(O)CCC2C3CCc4cc(OC5CCCC5)ccc4C3CC[C@@]21C (stereo not given in full) | 68.6% |
| Cc1cc(SC#N)cc(C(C)(C)C)c1O | 70.9% |
| Cc1cc(CCNC=O)c(C)c2c1sc1ccccc12 | 94% |
| CO[C@H]1CC(O[C@@H]2/C(C)=C/C[C@@H]3C[C@@H](C[C@]4(C=C[C@H](C)[C@@H](C5CCCCC5)O4)O3)OC(=O)[C@@H]3C=C(C)[C@@H](O)[C@H]4OC/C(=C\C=C\[C@@H]2C)[C@]43O)O[C@@H](C)C1O[C@H]1C[C@H](OC)[C@@H](O)[C@H](C)O1 (stereo not given in full) | -98.1% (active) |
